# Measured values as given in PubChem BioAssay (EPA / NIEHS).
# Several values for one entry are separate records, joined by “and”; a condition that tells them apart may be missing. Identical values can stand only once. Activity calls are given as the source filed them. The calls were made as follows: active = hit-call score of the fitted dose curve at least 0.9, where 1 is the maximum; inactive = score below 0.9.
# Assay: ATG_M_19_CIS: Attagene CIS-FACTORIAL HepG2 Assay for M19 Transcription Factor (Internal Marker) (AID 2282939)
# Conditions: HepG2 Attagene CIS-FACTORIAL M19 internal marker reporter; actives raise or lower the signal
# Method in brief: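 HepG2 cells transiently transfected with cis-regulated multiple reporter transcription units were dosed for 24 h; reporter mRNA was quantified by RT-PCR, 6-FAM primer-extension labelling, HpaI digestion and capillary electrophoresis, with bidirectional fitting against DMSO baseline.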
row,Structure (SMILES),outcome
1,C[C@]12CCC(=O)C=C1CC[C@@H]1[C@@H]2CC[C@]2(C)C(=O)CC[C@@H]12,inactive
2,CCCN(CCC)N=O,inactive
3,CO/C=C(/C(=O)OC)c1ccccc1COc1cccc(C(F)(F)F)n1,inactive
4,CC#Cc1cc(C)nc(Nc2ccccc2)n1,inactive
5,COS(=O)(=O)OC,inactive
6,Cc1cc2c3c(c1)C(c1ccccc1)=N[C@@H](NC(=O)c1ccncc1)C(=O)N3CC2,inactive
7,Cc1ccccc1CO[C@@H]1C[C@@]2(C(C)C)CC[C@]1(C)O2,inactive
8,Clc1ccc(C(c2ccccc2Cl)C(Cl)(Cl)Cl)cc1 (stereo unspecified),inactive
9,O=NN(c1ccccc1)c1ccccc1,inactive
10,CCSC(=O)N(CC)C1CCCCC1,inactive
11,Clc1ccc(Cl)cc1,inactive
12,Cc1cccc([N+](=O)[O-])c1,inactive
13,Clc1ccc(C(Cl)(Cl)Cl)cc1,inactive
14,CCC(C)(CC)c1cc(NC(=O)c2c(OC)cccc2OC)on1,inactive
15,Cc1ccccc1[N+](=O)[O-],inactive
16,Cc1cccc(C)c1N,inactive
17,Cc1ccccc1O,inactive

row,Structure (SMILES),outcome
1,CCC(C)c1cc([N+](=O)[O-])cc([N+](=O)[O-])c1O (stereo unspecified),inactive
2,C=CC(=O)NCNC(=O)C=C,inactive
3,CCNc1nc(NC(C)C)nc(SC)n1,inactive
4,Cc1cc(O)ccc1Cl,inactive
5,COc1ccc(O)c(C(C)(C)C)c1,inactive
6,CN(C)c1nc(=O)n(C2CCCCC2)c(=O)n1C,inactive
7,ClC1=C(Cl)[C@]2(Cl)[C@@H]3[C@H]4C[C@H]([C@@H]5O[C@H]45)[C@@H]3[C@@]1(Cl)C2(Cl)Cl,inactive
8,CCCCCCOC(=O)c1ccccc1C(=O)OCCCCCC,inactive
9,Nn1cnnc1,inactive
10,C=CC(N)=O,inactive
11,CCOC(=O)C(O)(c1ccc(Cl)cc1)c1ccc(Cl)cc1,inactive
12,C[C@]12CCC(=O)C=C1CC[C@@H]1[C@@H]2CC[C@@]2(C)[C@H]1CC[C@]2(C)O,inactive
13,c1ccc(-c2ccccc2)cc1,inactive
14,C1CC2OC2CC1C1CO1 (stereo unspecified),inactive
15,Cc1cc(-c2ccc(N)c(C)c2)ccc1N,inactive
16,CCCCCCCCOC(=O)c1ccccc1C(=O)OCCCCCCCC,inactive

# Assay: ATG_ERE_CIS: Attagene CIS-FACTORIAL HepG2 Assay for Estrogen Response Element (ERE) (AID 2282940)
# Conditions: HepG2 ERE cis-reporter, Attagene RNA transcript; actives raise or lower the signal
# Method in brief: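 HepG2 cells transiently transfected with cis-promoter-driven multiplexed reporter transcription units report endogenous TF activity. After 24 h compound exposure, reporter mRNA is quantified by RT-PCR with capillary electrophoresis fluorescence; bidirectional fitting versus DMSO baseline.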
Structure (SMILES),AC50,outcome
CCCN(CCC)N=O,46.4 µM (active),–
CO/C=C(/C(=O)OC)c1ccccc1COc1cccc(C(F)(F)F)n1,–,inactive
CC#Cc1cc(C)nc(Nc2ccccc2)n1,–,inactive
COS(=O)(=O)OC,–,inactive
Cc1cc2c3c(c1)C(c1ccccc1)=N[C@@H](NC(=O)c1ccncc1)C(=O)N3CC2,–,inactive
Clc1ccc(C(c2ccccc2Cl)C(Cl)(Cl)Cl)cc1 (stereo unspecified),874 nM (active) [middle of 4 runs],–
O=NN(c1ccccc1)c1ccccc1,26.1 µM (active),–
CCSC(=O)N(CC)C1CCCCC1,–,inactive
Clc1ccc(Cl)cc1,–,inactive
Cc1cccc([N+](=O)[O-])c1,–,inactive
Clc1ccc(C(Cl)(Cl)Cl)cc1,–,inactive
Cc1ccccc1[N+](=O)[O-],–,inactive
Cc1cccc(C)c1N,–,inactive
Cc1ccccc1O,–,inactive
CCC(C)c1cc([N+](=O)[O-])cc([N+](=O)[O-])c1O (stereo unspecified),–,inactive
C=CC(=O)NCNC(=O)C=C,–,inactive
Cc1cc(O)ccc1Cl,48.5 µM (active),–
COc1ccc(O)c(C(C)(C)C)c1,–,inactive
CN(C)c1nc(=O)n(C2CCCCC2)c(=O)n1C,–,inactive
ClC1=C(Cl)[C@]2(Cl)[C@@H]3[C@H]4C[C@H]([C@@H]5O[C@H]45)[C@@H]3[C@@]1(Cl)C2(Cl)Cl,0.279 µM (active),–
CCCCCCOC(=O)c1ccccc1C(=O)OCCCCCC,4.15 µM (active),–
Nn1cnnc1,39.5 µM (active),–
C=CC(N)=O,–,inactive
CCOC(=O)C(O)(c1ccc(Cl)cc1)c1ccc(Cl)cc1,2.98 µM (active),–
c1ccc(-c2ccccc2)cc1,81.8 µM (active),–
C1CC2OC2CC1C1CO1 (stereo unspecified),–,inactive
Cc1cc(-c2ccc(N)c(C)c2)ccc1N,14.6 µM (active) and 12.8 µM (active),–
CCCCCCCCOC(=O)c1ccccc1C(=O)OCCCCCCCC,–,inactive
